Drawing on PMC10812921, “Transcriptional Coactivator BOB1 (OBF1, OCA-B) Modulates the Specificity of DNA Recognition by the POU-Domain Factors OCT1 and OCT2 in a Monomeric Configuration”, this text covers binding signal for 30 sequences.

One assay addresses POU1 (OCT1 POU domain) (human, UniProt P14859 260-458). Put plainly: EMSA-SELEX-seq; no BOB1; 20 mM Tris-HCl pH 7.6, 140 mM NaCl, 10% glycerol, 0.5 mM EDTA, 0.05% Triton X-100, 0.1 mg/mL BSA, 0.1 mg/mL poly(dI-dC), 5 mM DTT, room temperature, 20 min; high values mean tight binding. To be noted: protein: recombinant; dsDNA, one strand shown. In short, it runs like this: (§1)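 Binding preference is reported as the percentage of sequenced 8-mers that match a motif pattern. Tagged POU-domain proteins were made in E. coli BL21, purified under denaturing conditions and renatured. A 30 ng portion was combined with 300 ng of a PCR-amplified double-stranded random 35-nt library, with or without 28 ng coactivator protein, in 20 μL Tris–HCl pH 7.6 binding buffer for 20 min at RT. Complex bands were excised from native 6% PAGE, eluted and PCR-amplified over four rounds before Illumina sequencing.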

A further assay has as its target T1, POU2 (OCT2 POU domain) (human, UniProt P09086 175-386).
T1 sequence: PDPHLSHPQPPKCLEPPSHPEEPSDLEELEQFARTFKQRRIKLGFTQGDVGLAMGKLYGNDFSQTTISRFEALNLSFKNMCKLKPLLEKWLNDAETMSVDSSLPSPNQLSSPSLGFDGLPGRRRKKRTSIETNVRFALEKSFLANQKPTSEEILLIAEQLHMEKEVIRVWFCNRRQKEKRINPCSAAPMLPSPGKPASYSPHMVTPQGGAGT
Described as above. To be noted: protein: recombinant; dsDNA, one strand shown. An outline of the steps: as §1

Assay [1] deals with POU1 (OCT1 POU domain);BOB1 (OBF1, OCA-B) (human;human, UniProt P14859;Q16633 260-458;1-256, |). Put plainly: EMSA-SELEX-seq; with BOB1 (ternary complex band); 20 mM Tris-HCl pH 7.6, 140 mM NaCl, 10% glycerol, 0.5 mM EDTA, 0.05% Triton X-100, 0.1 mg/mL BSA, 0.1 mg/mL poly(dI-dC), 5 mM DTT, room temperature, 20 min; high values mean tight binding. To be noted: protein: recombinant;recombinant; copies: 1;1; dsDNA, one strand shown. An outline of the steps: as §1

Assay [2] addresses T2, POU2 (OCT2 POU domain);BOB1 (OBF1, OCA-B) (human;human, UniProt P09086;Q16633 175-386;1-256, |).
T2 sequence 1: T1 sequence
T2 sequence 2: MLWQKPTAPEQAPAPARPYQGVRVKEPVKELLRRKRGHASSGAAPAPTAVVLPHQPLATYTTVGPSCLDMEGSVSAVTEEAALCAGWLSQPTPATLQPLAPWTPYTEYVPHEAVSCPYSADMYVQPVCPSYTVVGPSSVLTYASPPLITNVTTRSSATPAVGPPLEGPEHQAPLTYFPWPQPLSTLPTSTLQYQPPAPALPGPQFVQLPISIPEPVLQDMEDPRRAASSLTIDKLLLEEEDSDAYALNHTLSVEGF
The assay is described as above. To be noted: protein: recombinant;recombinant; copies: 1;1; dsDNA, one strand shown. An outline of the steps: as §1

POU1 (OCT1 POU domain), sequence (P14859 260-458): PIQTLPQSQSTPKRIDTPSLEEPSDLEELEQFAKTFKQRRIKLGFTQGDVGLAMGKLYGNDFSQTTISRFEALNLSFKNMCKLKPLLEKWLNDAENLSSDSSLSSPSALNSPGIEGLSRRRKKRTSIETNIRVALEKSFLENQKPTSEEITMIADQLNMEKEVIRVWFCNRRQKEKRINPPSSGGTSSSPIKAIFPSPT

AAACTAAA: the binding signal with POU1 (OCT1 POU domain) was 0.0503 % of ANNNNAAN 8-mers; with POU2 (OCT2 POU domain), 0.0483 % of ANNNNAAN 8-mers; in assay [1] it was 0.0523 % of ANNNNAAN 8-mers; in assay [2] it was 0.0471 % of ANNNNAAN 8-mers.

As for AGTATAAA, the binding signal is 0.0744 % of ANNNNAAN 8-mers with POU1 (OCT1 POU domain), 0.08 % of ANNNNAAN 8-mers with POU2 (OCT2 POU domain), 0.0585 % of ANNNNAAN 8-mers in assay [1] and 0.0479 % of ANNNNAAN 8-mers in assay [2].

For ACACCAAA, the binding signal in the assay with POU1 (OCT1 POU domain) is 0.0149 % of ANNNNAAN 8-mers; with POU2 (OCT2 POU domain), 0.0184 % of ANNNNAAN 8-mers; in assay [1] it was 0.0121 % of ANNNNAAN 8-mers; in assay [2] it was 0.0149 % of ANNNNAAN 8-mers.

As for ACTGAAAG, the binding signal with POU1 (OCT1 POU domain) is 0.0172 % of ANNNNAAN 8-mers; with POU2 (OCT2 POU domain) it was 0.0196 % of ANNNNAAN 8-mers; in assay [1] it was 0.0273 % of ANNNNAAN 8-mers; in assay [2], 0.0231 % of ANNNNAAN 8-mers.

Turning to AGAATAAT, the binding signal was 0.203 % of ANNNNAAN 8-mers with POU1 (OCT1 POU domain), 0.3 % of ANNNNAAN 8-mers with POU2 (OCT2 POU domain), 0.0948 % of ANNNNAAN 8-mers in assay [1] and 0.122 % of ANNNNAAN 8-mers in assay [2].

On to ATCGAAAT, for which the binding signal in the assay with POU1 (OCT1 POU domain) is 0.0694 % of ANNNNAAN 8-mers; with POU2 (OCT2 POU domain), 0.0633 % of ANNNNAAN 8-mers; in assay [1], 0.0777 % of ANNNNAAN 8-mers; in assay [2], 0.0512 % of ANNNNAAN 8-mers.

On to ACTCGAAC, for which the binding signal in the assay with POU1 (OCT1 POU domain) was 0.016 % of ANNNNAAN 8-mers; in the assay with POU2 (OCT2 POU domain) it was 0.0184 % of ANNNNAAN 8-mers; in assay [1] it was 0.0113 % of ANNNNAAN 8-mers; in assay [2], 0.0198 % of ANNNNAAN 8-mers.

As to ATAGGAAT, the binding signal was 0.098 % of ANNNNAAN 8-mers with POU1 (OCT1 POU domain), 0.132 % of ANNNNAAN 8-mers in the assay with POU2 (OCT2 POU domain), 0.0898 % of ANNNNAAN 8-mers in assay [1] and 0.106 % of ANNNNAAN 8-mers in assay [2].

ACGACAAA: the binding signal is 0.0217 % of ANNNNAAN 8-mers with POU1 (OCT1 POU domain), 0.0299 % of ANNNNAAN 8-mers with POU2 (OCT2 POU domain), 0.0222 % of ANNNNAAN 8-mers in assay [1] and 0.0256 % of ANNNNAAN 8-mers in assay [2].

Regarding ATATTAAC, the binding signal was 0.151 % of ANNNNAAN 8-mers with POU1 (OCT1 POU domain), 0.189 % of ANNNNAAN 8-mers with POU2 (OCT2 POU domain), 0.0667 % of ANNNNAAN 8-mers in assay [1] and 0.0751 % of ANNNNAAN 8-mers in assay [2].

With AAATTAAT, the binding signal with POU1 (OCT1 POU domain) is 0.415 % of ANNNNAAN 8-mers; in the assay with POU2 (OCT2 POU domain), 0.478 % of ANNNNAAN 8-mers; in assay [1] it was 0.244 % of ANNNNAAN 8-mers; in assay [2] it was 0.287 % of ANNNNAAN 8-mers.

As to ACATCAAT, the binding signal was 0.0435 % of ANNNNAAN 8-mers with POU1 (OCT1 POU domain), 0.057 % of ANNNNAAN 8-mers in the assay with POU2 (OCT2 POU domain), 0.0367 % of ANNNNAAN 8-mers in assay [1] and 0.0338 % of ANNNNAAN 8-mers in assay [2].

Turning to ACAATAAC, the binding signal with POU1 (OCT1 POU domain) was 0.0248 % of ANNNNAAN 8-mers; in the assay with POU2 (OCT2 POU domain) it was 0.0259 % of ANNNNAAN 8-mers; in assay [1] it was 0.0211 % of ANNNNAAN 8-mers; in assay [2], 0.0248 % of ANNNNAAN 8-mers.

Turning to ATCTGAAT, the binding signal is 0.201 % of ANNNNAAN 8-mers in the assay with POU1 (OCT1 POU domain), 0.232 % of ANNNNAAN 8-mers with POU2 (OCT2 POU domain), 0.102 % of ANNNNAAN 8-mers in assay [1] and 0.126 % of ANNNNAAN 8-mers in assay [2].

As for AACGTAAA, the binding signal with POU1 (OCT1 POU domain) is 0.0816 % of ANNNNAAN 8-mers; with POU2 (OCT2 POU domain), 0.0639 % of ANNNNAAN 8-mers; in assay [1], 0.0843 % of ANNNNAAN 8-mers; in assay [2] it was 0.0578 % of ANNNNAAN 8-mers.

As for AAAAGAAT, the binding signal was 0.0858 % of ANNNNAAN 8-mers with POU1 (OCT1 POU domain), 0.088 % of ANNNNAAN 8-mers with POU2 (OCT2 POU domain), 0.0937 % of ANNNNAAN 8-mers in assay [1] and 0.0817 % of ANNNNAAN 8-mers in assay [2].

Consider AGACGAAC, for which the binding signal is 0.0202 % of ANNNNAAN 8-mers with POU1 (OCT1 POU domain), 0.0236 % of ANNNNAAN 8-mers in the assay with POU2 (OCT2 POU domain), 0.0137 % of ANNNNAAN 8-mers in assay [1] and 0.0182 % of ANNNNAAN 8-mers in assay [2].

For ACAACAAA, the binding signal in the assay with POU1 (OCT1 POU domain) is 0.0301 % of ANNNNAAN 8-mers; with POU2 (OCT2 POU domain), 0.0265 % of ANNNNAAN 8-mers; in assay [1], 0.0371 % of ANNNNAAN 8-mers; in assay [2], 0.0248 % of ANNNNAAN 8-mers.

As to ATCGCAAC, the binding signal is 0.0126 % of ANNNNAAN 8-mers in the assay with POU1 (OCT1 POU domain), 0.0173 % of ANNNNAAN 8-mers with POU2 (OCT2 POU domain), 0.014 % of ANNNNAAN 8-mers in assay [1] and 0.0239 % of ANNNNAAN 8-mers in assay [2].

For AGAGCAAC, the binding signal in the assay with POU1 (OCT1 POU domain) was 0.0133 % of ANNNNAAN 8-mers; in the assay with POU2 (OCT2 POU domain), 0.0115 % of ANNNNAAN 8-mers; in assay [1], 0.0137 % of ANNNNAAN 8-mers; in assay [2], 0.0206 % of ANNNNAAN 8-mers.

For the sequence ATATGAAG, the binding signal was 0.0545 % of ANNNNAAN 8-mers in the assay with POU1 (OCT1 POU domain), 0.0823 % of ANNNNAAN 8-mers with POU2 (OCT2 POU domain), 0.0691 % of ANNNNAAN 8-mers in assay [1] and 0.0735 % of ANNNNAAN 8-mers in assay [2].

On to AGGTTAAT, for which the binding signal with POU1 (OCT1 POU domain) is 0.174 % of ANNNNAAN 8-mers; with POU2 (OCT2 POU domain), 0.216 % of ANNNNAAN 8-mers; in assay [1], 0.0921 % of ANNNNAAN 8-mers; in assay [2], 0.108 % of ANNNNAAN 8-mers.

With ACTCGAAT, the binding signal was 0.0484 % of ANNNNAAN 8-mers with POU1 (OCT1 POU domain), 0.0518 % of ANNNNAAN 8-mers with POU2 (OCT2 POU domain), 0.0402 % of ANNNNAAN 8-mers in assay [1] and 0.0504 % of ANNNNAAN 8-mers in assay [2].

With ATTGAAAG, the binding signal with POU1 (OCT1 POU domain) was 0.0603 % of ANNNNAAN 8-mers; with POU2 (OCT2 POU domain) it was 0.0604 % of ANNNNAAN 8-mers; in assay [1], 0.0632 % of ANNNNAAN 8-mers; in assay [2], 0.0611 % of ANNNNAAN 8-mers.

ACTTAAAG: the binding signal is 0.0328 % of ANNNNAAN 8-mers in the assay with POU1 (OCT1 POU domain), 0.0437 % of ANNNNAAN 8-mers with POU2 (OCT2 POU domain), 0.0328 % of ANNNNAAN 8-mers in assay [1] and 0.0462 % of ANNNNAAN 8-mers in assay [2].

In the case of AAATCAAT, the binding signal with POU1 (OCT1 POU domain) was 0.139 % of ANNNNAAN 8-mers; in the assay with POU2 (OCT2 POU domain) it was 0.143 % of ANNNNAAN 8-mers; in assay [1], 0.162 % of ANNNNAAN 8-mers; in assay [2], 0.148 % of ANNNNAAN 8-mers.

Take ATTAAAAA: the binding signal was 0.172 % of ANNNNAAN 8-mers in the assay with POU1 (OCT1 POU domain), 0.219 % of ANNNNAAN 8-mers with POU2 (OCT2 POU domain), 0.114 % of ANNNNAAN 8-mers in assay [1] and 0.09 % of ANNNNAAN 8-mers in assay [2].

Turning to ATACGAAG, the binding signal was 0.0481 % of ANNNNAAN 8-mers in the assay with POU1 (OCT1 POU domain), 0.0552 % of ANNNNAAN 8-mers in the assay with POU2 (OCT2 POU domain), 0.0574 % of ANNNNAAN 8-mers in assay [1] and 0.0388 % of ANNNNAAN 8-mers in assay [2].

Consider ACTCGAAG, for which the binding signal in the assay with POU1 (OCT1 POU domain) is 0.0187 % of ANNNNAAN 8-mers; with POU2 (OCT2 POU domain), 0.0207 % of ANNNNAAN 8-mers; in assay [1], 0.0168 % of ANNNNAAN 8-mers; in assay [2], 0.0182 % of ANNNNAAN 8-mers.

With ACCCGAAA, the binding signal with POU1 (OCT1 POU domain) is 0.0172 % of ANNNNAAN 8-mers; with POU2 (OCT2 POU domain), 0.019 % of ANNNNAAN 8-mers; in assay [1], 0.0168 % of ANNNNAAN 8-mers; in assay [2], 0.014 % of ANNNNAAN 8-mers.
